Results published in PubChem BioAssay (NCATS).
Activity calls are given as the source filed them. The call rests on the fitted dose curve; in most records, active means well fitted activation curve with a large enough effect; inconclusive means small, poorly fitted or top-dose-only effect; inactive means flat fitted curve, though single readings scatter.

assay: Confirmation and Secondary Assay for Modulators of Hemoglobin Beta Chain Splicing at IVS2 705 locus (AID 930); details: HeLa EGFP-705 splicing reporter, GFP fluorescence, 48 h; series mostly up to 46.1 µM
How it was run: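 HeLa cells stably carrying EGFP interrupted by mutant beta-globin IVS2-705 intron (CMV-driven) were seeded at 500 cells/well, treated next day with compound for 2 days at 37C; corrected splicing restores EGFP, read as total peak GFP intensity per well.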

Potency, inactive:
COc1cc(-c2cc(=O)c3c(O)c(OC)c(OC)c(OC)c3o2)cc(OC)c1OC, C#C[C@]1(O)CCC2C3CCC4=Cc5oncc5C[C@@]4(C)C3CC[C@@]21C (stereo partly specified), CC(=O)OC1CC2C(C)(C)C=CC(=O)[C@@]2(C)C2CC[C@@]3(C)C(c4ccoc4)OC(=O)C4OC43[C@]12C (stereo partly specified), CC1(C)CCC2(C(=O)O)CC[C@]3(C)C(=CCC4[C@]5(C)CCC(O)C(C)(C)C5C(O)C[C@]43C)C2C1 (stereo partly specified), CC1(C)C(=O)C2C[C@]3(O)C4=CC(=O)OC(c5ccoc5)[C@]4(C)CCC3[C@](C)(C2=O)C1CC(=O)O (stereo partly specified), Cc1cc(=O)oc2c(O)c(O)ccc12, C#C[C@@]1(O)CCC2C3CCC4=CC(=O)CCC4C3CC[C@@]21CC (stereo partly specified), C[C@@H]1CCC2[C@](C)(CO)C(O)CC[C@@]2(C)[C@@]12CC[C@](CO)(CCO)O2 (stereo partly specified), CC1(C)CCCC2(C)C3C(O)CC2(C)C(O)C31 (stereo unspecified), COc1ccc2c(c1OC)C(=O)O[C@H]2C1c2c(cc3c(c2OC)OCO3)CCN1C (stereo partly specified), CC(=O)O[C@](C)(CCC=C(C)C)C1CC=C(C)CC1 (stereo partly specified), COc1ccc(C2Oc3cc(OC)cc(OC)c3CC2O)cc1 (stereo unspecified), COc1cccc(O)c1O, CC1(C)C[C@@H]2C(=O)CCC3O[C@@]3(C)CCC21 (stereo partly specified), CC(=O)OCC(=O)[C@]1(O)C(C)CC2C3CCC4=CC(=O)C=C[C@@]4(C)[C@]3(F)C(O)C[C@@]21C (stereo partly specified), O=C1c2ccccc2C(=O)c2c(O)c(O)cc(O)c21
